From PubChem
Sampled rows, rich in hits. Any-hit rate of the full collection: about 6.5%.
HT1080-NT tox: kills 2HG-producing HT-1080-NT fibrosarcoma cells | HT-1080-NT fibrosarcoma viability, CellTiter-Glo ATP luminescence, 48 h | Potency, µM (doses to about 46.1 µM), for inactives: at the highest dose activity, negative = less viability, usual class: cytotoxic | hit rate 1.6% among 360,000 | AID 686970;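 further: NT is the 2HG producing partner of a matched IDH1 knockdown line; potency means the concentration at half of the fitted maximal effect; 0% = DMSO-treated cells and -100% = media-only wells without cells; nearly all actives have a fitted effect of over 55% in size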
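Fibrosarcoma NT cells, 750 per well in 5% FBS RPMI, were exposed to compound for 48 hours. Viability: CellTiter-Glo luminescence.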
HT1080 IDH1KD tx: toxicity to HT-1080 IDH1 knockdown cells (counter line). Potency, µM (titrated, usually from 46.1 µM), inactives show at the highest dose activity, negative = toxicity, most hits filed as cytotoxic. AID 686971. hit rate 2% among 360,000. HT-1080 IDH1 knockdown viability, ATP luminescence, 48 h;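 further: potency means the concentration at half of the fitted maximal effect; 0% = DMSO wells and -100% = cell-free medium wells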
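Using the IDH1-knockdown HT-1080 line run in the same batch and compound series as the NT line, viability after 48 h at 37 °C was determined by CellTiter-Glo luminescence and expressed as % activity.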
IL1B secr inh: blocks inflammasome-driven IL-1 beta release; THP-1 LPS/ATP IL-1B secretion, AlphaLISA, 16 h; stronger effect = lower value; activity change, % at 57.5 µM; hit rate 4.7% among 360,000; in the data active means activity change below about -50%; inconclusive means mostly about -30% to -49%; further: on the % scale 0 is the no-effect control and ±100 the full control effect
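Secreted IL-1B measured by AlphaLISA bead assay after 16 h compound exposure of THP-1 cells; compounds (final up to 57.5 uM) added 1 h before LPS (250 ng/mL) and ATP (1.25 mM) stimulation; lower signal means less secretion.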
HepG2 tox: kills HepG2 cells in TGF-b inhibitor counter-screen; HepG2 CAGA-GFP viability, ATP luminescence, 18 h; hit rate 0.76% among 410,000; Potency, µM (series often up to 46.1 µM), for the others: at the highest dose activity change, negative = cytotoxicity, hits mostly cytotoxic; further: potency means the concentration at half of the fitted maximal effect
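CellTiter-Glo luminescence gave cytotoxicity after 18 hours at 37 degrees C. The cells were HepG2 CAGA-GFP in 1% FBS DMEM, stimulated with 500 pg/mL TGF-beta after compound addition. %Activity was normalised to no-cell wells (complete cell-killing) and DMSO (no toxicity), and curves were fitted and classified.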
TGFb inhibitor: TGF-b pathway inhibition. HepG2 CAGA-GFP TGF-b/SMAD3 reporter, GFP fluorescence, 18 h; TGF-beta stimulated, 500 pg/mL final. Potency, µM (series often up to 46.1 µM), for inactives: at the highest dose activity, negative = inhibition, hits mostly inhibitors. hit rate 1.2% among 410,000; further: potency means the concentration at half of the fitted maximal effect; on the % scale 0 is the no-effect control and ±100 the full control effect; nearly all actives have a fitted effect of over 65% in size
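Cell-based qHTS in HEPG2 carrying a CAGA-GFP Smad reporter; compounds added before 500 pg/mL final TGF-beta, 18 h incubation at 37 degrees C, GFP fluorescence quantified per cell by imaging cytometry.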
Giardia kill: kills Giardia lamblia; hit rate 0.15% among 340,000; activity change, % at 7.66 µM, hits read low; Giardia lamblia trophozoite viability; in the data active means activity change below about -80%; inconclusive means between about -30% and that limit;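 further: parasites exposed to compound for two days anaerobically before the ATP read; on the % scale 0 is the no-effect control and ±100 the full control effect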
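Each well holds 100 Giardia trophozoites and compound. After two days (48 hrs) at 37 deg C in anaerobic conditions, ATP is quantified by luminescence.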
Active calls of the source: *; u = inconclusive; x = no result given. Unless noted, the call rests on the fitted dose curve; in most records, active means well fitted curve in the direction sought with a large enough effect; inconclusive means small, poorly fitted or top-dose-only effect, or another doubt; inactive means no such curve, though single readings can be large; an effect the other way counts as inactive or inconclusive.

SMILES | HT1080-NT tox | HT1080 IDH1KD tx | IL1B secr inh | HepG2 tox | TGFb inhibitor | Giardia kill
O=C(O)c1ccccc1C=NN=C1c2ccccc2-c2ccccc21 | -3% | -1% | 34 | 1% | -6% | 15
CCOc1ccc(-c2cncc3nccn23)cc1 | u | 14% | -52* | -1% | 3% | x
CC(=O)C1=C(O)C(=O)N(CCc2c[nH]c3ccccc23)C1c1ccc(C)cc1 (stereo not given) | -26% | u | 16 | -2% | -20% | 12
COc1cccc(-c2cnc3c(NC=O)cc(-c4cc(OC)c(OC)c(OC)c4)cn23)c1 | u | 16µM* | 22 | -47% | 32% | x
CN1C(C(=O)Nc2ccc(C(=O)O)cc2)=C(O)c2ccccc2S1(=O)=O | -15% | -4% | 10 | 5.6µM* | -3% | -16
O=C(CSc1ccc2nnc(-c3ccccn3)n2n1)Nc1ccc(F)cc1 | 10% | 15% | -17 | 10% | 25% | 4
CSc1ccc(/C=C/C(=O)Nc2ccccc2)cc1 | u | u | -20 | -41% | 16% | u
COc1ccc2c(c1)c1c3n2CCN(C)C3=NCC1 | -1% | -5% | -11 | 6% | 22% | -3
COc1ccc(-c2ccc(SCC(=O)Nc3cccc(C(C)=O)c3)nn2)cc1OC | 0% | -19% | -86* | 3% | -2% | 14
COc1cc(Cl)c(C)cc1NC(c1ccccc1)c1nnc(-c2ccccc2Cl)o1 (stereo not given) | x | x | x | -35% | 18µM* | x
COc1ccc2nc(C)cc(NCc3cccc(C(F)(F)F)c3)c2c1 | 23µM* | 16µM* | -96* | 22µM* | u | 9
O=C1N/C(=C/c2ccc(N3CCCC3)cc2)C(=O)N1c1ccccc1 | -7% | -8% | 3 | -23% | 120% | 3
CCC(=NCc1ccc(Cl)c(Cl)c1)c1nc(-c2ccco2)oc1O | -19% | u | -64* | 15% | 0% | 11
Cc1cccn2c(=O)c3cc(C(=O)NCc4ccco4)c(=N)n(C4CCCCC4)c3nc12 | u | u | -98* | -7% | -5% | -11
O=c1c(Br)c(N2CCCC2)cnn1-c1ccccc1 | 11% | 0% | -9 | 26% | -3% | -3
CCN(CC)c1ccc(C(=S)NC2CCCCC2)cc1 | -5% | -17% | -63* | -38% | 1% | 5
CSc1ccc(/C=C/C(=O)c2ccc(NC(=O)C(C)C)cc2)cc1 | u | u | u | 14µM* | -13% | -17
CCN(CC)C(=O)c1cccc(-c2csc(C(O)c3ccc(F)c(OC)c3)n2)c1 (stereo not given) | 1µM* | u | -1 | -5% | u | x
CCC1(c2ccc(F)cc2)NC(=O)N(CC(=O)N(CCC#N)c2ccccc2)C1=O (stereo not given) | 4% | 3% | 18 | 1% | 0% | 0
COc1ccc(CCN(C)CC(O)COC(c2ccc(F)cc2)c2ccc(F)cc2)cc1OC (stereo not given) | 23µM* | u | -92* | -93% | -110% | -8
Cc1ncc(CO)c(/C=N/NC(=O)c2cc3c(s2)CCCC3)c1O | u | 2.6µM* | 90 | -2% | 7% | u
COc1ccc(Cl)cc1NC(=O)NCC1CCN(Cc2cc(C)ccc2C)CC1 | u | u | -56* | -109% | u | -9
C[n+]1c2n(c3ccccc31)N=C(c1ccc(-c3ccccc3)cc1)CS2 | u | u | u | -5% | u | -7
COc1ccccc1NC(=S)Nc1cccc(F)c1 | 11% | 6% | -2 | 0% | u | 11
O=C(NCCO)c1ccc(CSc2nc3ccccc3[nH]2)cc1 | 3% | -2% | 22 | 2% | -5% | 6
SMILES | HT1080-NT tox | HT1080 IDH1KD tx | IL1B secr inh | HepG2 tox | TGFb inhibitor | Giardia kill
COc1ccc(C(=O)COC(=O)C2CCN(c3ccc(C(F)(F)F)cn3)CC2)c(OC)c1 | 18% | 14% | 17 | -25% | -2% | 4
Cc1ccnc(Nc2nc(-c3c(C)nc4sccn34)cs2)c1 | -5% | -28% | -61* | -59% | u | 0
Cc1ccc(S(=O)(=O)N2CCN(c3ccnc4cc(Cl)ccc34)CC2)cc1 | u | -29% | -81* | 2% | u | -6
CCN1C(=O)C(CC(=O)Nc2ccc(OC)cc2)N(CCc2ccc(F)cc2)C1=S (stereo not given) | u | u | -64* | -4% | u | 4
O=C(NCc1ccccc1Cl)c1ccc(CSCc2cccc(F)c2)o1 | x | x | x | -24% | u | x
Cc1ccc(NC(=O)Nc2cc(S(C)(=O)=O)ccc2Cl)cc1 | -1% | -1% | -24 | 2% | -3% | -8
Cc1ccc(NC(=O)CSc2nnc3ccccn23)cc1S(=O)(=O)N1CCOCC1 | 7% | 14% | 7 | -4% | -17% | 17
CC1(C)C(=O)OC(c2cccs2)C(C)(C)C1=O (stereo not given) | 5% | 0% | 11 | -15% | -24% | -27
Cn1c(-c2cccc(Br)c2)cnc1NCc1ccccc1O | -16% | u | -69* | -40% | -14% | 4
CCCCn1nnnc1C(c1cc2ccccc2o1)N1CCN(c2ccncc2)CC1 (stereo not given) | u | u | -61* | x | x | x
CCCCCN(C(=O)CCCSc1nncs1)c1c(N)n(CCCC)c(=O)[nH]c1=O | 5% | -2% | -3 | 14% | 1% | -14
Cc1ccc(-n2c(SCC(=O)N3CCCc4ccccc43)nnc2-c2cccnc2)c(C)c1 | 6% | 0% | 20 | 0% | -5% | 7
CN(C(=O)CCN1C(=O)/C(=C/c2ccccc2)SC1=S)C1CCS(=O)(=O)C1 (stereo not given) | 2% | 8% | -19 | -7% | 5% | 6
CCOC(=O)c1cnc2ccc(OCC)cc2c1N(C)Cc1ccccc1 | u | u | -71* | -36% | u | -8
N#CC(C#N)=C(Nc1ccc(F)cc1)SCc1cccc(Br)c1 | 9.2µM* | 18µM* | -96* | -75% | 1.6µM* | 11
COc1cc(OC)c2c(-c3cccc(-c4ccc(OC)c(F)c4)c3)cc(=O)oc2c1 | u | 0.65µM* | 54 | -20% | u | -21
CC(C)=CCN1CCN(Cc2nc(C(C)C)cs2)CC1CCO (stereo not given) | 13% | 9% | 4 | 7% | 0% | 5
Cc1ccc(N2CC(C(=O)NC3CCSC3=O)CC2=O)cc1 (stereo not given) | 5% | 13% | -1 | -5% | -1% | -5
